From PubChem BioAssay AID485367 (National Center for Advancing Translational Sciences (NCATS), 2010)
In all, about 330,000 compounds went through this assay and about 560 (0.17%) were called active. A call without a number means that no potency is given here. Roughly 1% stayed inconclusive and do not appear here. The call rests on the fitted dose curve; in most records, active means well fitted inhibition curve with a large enough effect; inconclusive means small, poorly fitted or top-dose-only effect, or effect the other way; inactive means flat fitted curve, though single readings scatter. The full list was thinned out, with actives kept by preference.

The molecules below were run against ATP-dependent 6-phosphofructokinase (Trypanosoma brucei brucei) (UniProt O15648) (assay: qHTS Assay to Find Inhibitors of T. brucei phosphofructokinase). Details: T. brucei PFK, ADP-Glo luminescence; series mostly up to 57.5 µM.
Excerpt: NIH Molecular Libraries Probe Production Network [MLPCN] NIH Chemical Genomics Center [NCGC] Grant: 1 R03 MH092153-01 PI Name: Malcolm Walkinshaw, University of Edinburgh NCGC Assay Overview: Various species of the protozoan family Trypanosomatidae are responsible for a range of serious human diseases in tropical and subtropical areas of the world. […] Many of the disorders caused by trypanosomatids are fatal if left untreated, but most currently used drugs are inefficient and toxic. […] Oxidative metabolism involving the mitochondrial tricarboxylic acid cycle and oxidative phosphorylation are repressed in these parasites, and recent RNA interference (RNAi) experiments have shown that even partial depletion of certain individual glycolytic enzymes can lead to the death of cultured parasites. One such glycolytic enzyme, phosphofructokinase (PFK), catalyzes the formation of fructose-1,6-bisphosphate (F1,6BP) and ADP from fructose-6-phosphate (F6P) and ATP, and in many metabolic circumstances makes an important contribution to the control of flux through the glycolytic pathway. As a specific glycolytic target, PFK is particularly attractive as it catalyzes the first irreversible step in glycolysis, and structural and kinetic studies have shown very substantial and essential differences from corresponding host enzymes, allowing for the discovery of parasite-selective inhibitors. The goal of this screen is to find small-molecule inhibitors of T. brucei PFK using a biochemical assay that measures PFK activity as a function of ADP production. A luminescence-based assay for T. brucei PFK activity has been developed which uses luciferase to detect production of ADP. Traditional luciferase-based nucleotide detection reagents rely on ATP production as a direct substrate for the luciferase reaction; however, PFK catalyzes the transfer of a phosphate from ATP to F6P, resulting in the net depletion of ATP. To directly measure the ADP product of the PFK reaction, we used the ADP-Glo detection kit (Promega), which utilizes two separate reactions to 1) deplete all remaining uncatalyzed ATP and 2) convert all remaining ADP to ATP, which is then detected through a traditional luciferase-coupled reaction. Compounds were screened as a concentration-titration series that ranged from 57 uM to 0.7 nM.
NCGC Assay Protocol Summary: NCGC Assay Protocol Summary: Substrate buffer was dispensed into white, solid 1536-well plates at 3uL/well in 0.1M triethanolamine (TEA) buffer, pH 8.0, containing final concentrations of 5 mM MgCl2, 0.01% Tween20, 0.5 mM fructose-6-phosphate (F6P) and 0.1mM ATP. Then, 23 nL of compounds or DMSO were delivered to each well using a pin tool. One uL T. brucei PFK (0.1M TEA, 0.01% Tween20, 0.1% bovine serum albumin (BSA) and 1.25nM PFK, final concentrations) was then dispensed, and plates were incubated at room temperature for 45 min. The luminescent detection reagent, ADP-Glo (Promega), was then added in two steps: the first reagent, ADP-Glo (which converts remaining uncatalyzed ATP), was added at 2.5uL/well and incubated for ten minutes at room temperature, and the second component, Kinase Detection reagent (which converts ADP to ATP as a substrate for luciferase-based luminescence), was added immediately after at 5uL/well, followed by one final ten minute room temperature incubation. The plates were measured on a ViewLux plate reader for luminescent signal using a clear filter with a one second exposure. The %Activity was determined from the corrected luminescence values. As no specific T. brucei PFK inhibitors have been identified in the literature, 1x (1.25nM) and 0x PFK enzyme controls (untreated) were included to normalize %Activity of identified inhibitors; 0x enzyme values corresponded to 100%Activity (full inhibition), while 1x PFK enzyme values were used to normalize 0%Activity (no inhibition). Concentration-response curves were fitted to the signals arising from the resulting luminescence. […]
Further: nearly all actives have a fitted effect of over 60% in size.
Potency means the concentration at half of the fitted maximal effect.

ATP-dependent 6-phosphofructokinase (Trypanosoma brucei brucei), sequence (O15648 whole entry, looked up): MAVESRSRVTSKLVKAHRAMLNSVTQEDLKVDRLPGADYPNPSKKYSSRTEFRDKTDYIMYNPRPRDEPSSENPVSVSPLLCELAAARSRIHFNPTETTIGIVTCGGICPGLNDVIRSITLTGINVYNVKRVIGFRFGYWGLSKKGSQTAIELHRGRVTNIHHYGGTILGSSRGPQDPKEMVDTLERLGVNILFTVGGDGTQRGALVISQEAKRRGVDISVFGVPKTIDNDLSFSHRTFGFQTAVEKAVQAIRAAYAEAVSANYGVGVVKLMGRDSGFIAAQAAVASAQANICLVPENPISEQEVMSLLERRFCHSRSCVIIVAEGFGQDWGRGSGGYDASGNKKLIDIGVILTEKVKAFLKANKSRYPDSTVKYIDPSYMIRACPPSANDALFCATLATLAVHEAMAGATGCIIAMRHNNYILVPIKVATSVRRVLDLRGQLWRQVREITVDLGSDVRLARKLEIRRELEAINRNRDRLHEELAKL

Compound	Potency
O=C(Nc1nnc(Cc2ccc(Cl)cc2)s1)c1cccnc1	inactive
NS(=O)(=O)c1ccc(NC(=S)Nc2ccc(Br)c(Cl)c2)cc1	9.53 µM (active)
N#CCSc1nn(-c2ccc(F)cc2)c(=S)s1	inactive
O=C(COc1nsnc1N1CCOCC1)Nc1ccccc1Cl	inactive
O=C(CN1C(=O)NC2(CCCC2)C1=O)Nc1ccc(F)c(F)c1F	inactive
O=C1CCN(Cc2ccccc2)CCN1[C@H](CSc1ccccc1)c1ccccc1	inactive
CC(C)C[C@H](NC(=O)N1CCn2c1nc1ccccc12)C(=O)NC1CC1	inactive
CCOC(=O)N1CCN(C(=O)CN(C2CCCCC2)S(C)(=O)=O)CC1	inactive
O=c1ccc2c(-c3ccccc3S(=O)(=O)O)c3ccc(O)c(O)c3oc-2c1O	2.39 µM (active)
Cc1nc2ccccc2c(=O)n1NC(=O)c1ccccc1	inactive
CN1C(CC(=O)Nc2ccc(Br)cc2)c2ccccc2CC1(C)C (stereo not given)	inactive
COc1cc(NC(=O)COC(=O)CSc2ccc3ccccc3c2)c(C)cc1[N+](=O)[O-]	inactive
FC(F)(F)C1CCCN(c2nsc3ccccc23)C1 (stereo not given)	6.75 µM (active)
OC(CNCC1CCCO1)Cn1c2ccc(Br)cc2c2cc(Br)ccc21 (stereo not given)	inactive
O=C(CC1C(=O)NCCN1CC(c1ccccc1)c1ccccc1)NCC1CCOCC1 (stereo not given)	inactive
CN1CCN(c2ccc(S(=O)(=O)N3CCOCC3)cc2NC(=O)CCc2ccccc2)CC1	inactive
O=C(NCc1ccccn1)c1ccc2nc(-c3ccco3)c(-c3ccco3)nc2c1	2.13 µM (active)
Cc1ccc(/C=C2/SC(=S)N(CCC(=O)NCCCN3CCOCC3)C2=O)cc1	inactive
CC(C)=CC(=O)Nc1nnc(-c2ccc(F)cc2)s1	inactive
CCCN1C2CCCC1CC(NC(=O)NC13CC4CC(CC(C4)C1)C3)C2 (stereo not given)	inactive
CCCCNC(=O)OCCSCCS(=O)(=O)c1ccc(Cl)cc1	inactive
COc1ccc(/C=C/C(=O)c2ccc(NS(=O)(=O)c3ccc(C)cc3)cc2)cc1O	inactive

Compound	Potency
CS(=O)(=O)N(CC(=O)N1CCOCC1)c1cccc(Cl)c1Cl	inactive
O=C(COC(=O)c1cccs1)NCc1cccs1	inactive
O=C(CNS(=O)(=O)c1ccc2ccccc2c1)Nc1ccc(F)c(F)c1F	inactive
Cc1nc(SCc2ccc(F)cc2)c([N+](=O)[O-])[nH]1	inactive
COc1ccccc1N(CC(=O)Nc1ccc(C)cc1Cl)S(=O)(=O)c1cccs1	inactive
Cc1ccc(-n2c(N)c(C(=O)N3CCOCC3)sc2=S)c(C)c1	inactive
Nc1nc(Nc2ccccc2F)nc(NC2CCCCC2)c1[N+](=O)[O-]	inactive
Cc1nn(C(C)CC(=O)O)c(C)c1C (stereo not given)	inactive
O=C(COc1ccc([N+](=O)[O-])cc1Cl)Nc1ccc2[nH]c(=O)[nH]c2c1	inactive
COc1cc(S(=O)(=O)N2CCOCC2)ccc1NC(=O)COc1ccc(N(C)S(=O)(=O)c2ccc(C)cc2)cc1	inactive
CC1CCC(NC(=O)CN(C)S(=O)(=O)c2ccc3c(c2)c(=O)n(C)c(=O)n3C)CC1 (stereo not given)	inactive
COc1cnc(SCc2ccc(Cl)c(Cl)c2)nc1Cl	26.9 µM (active)
CN(Cc1ccc(CNC[C@H]2O[C@@H](n3cnc4c(N)ncnc43)[C@H](O)[C@@H]2O)o1)S(C)(=O)=O	inactive
Cc1c(Cl)cccc1NC(=O)Nc1ccc(C(=O)N2CCCC2)cc1	inactive
C=CCOc1ccc(/C=C2\SC(=S)N(CCC(=O)O)C2=O)cc1	inactive
O=C(COC(=O)C12CC3CC(CC(C3)C1)C2)NCc1ccco1	inactive
COc1ccc(Cl)cc1NC(=O)NC(C)C(C)(C)C (stereo not given)	inactive
COc1cc(C2C(N3C(=O)c4ccccc4C3=O)C(=O)N2c2ccc(C)c(C)c2)cc(OC)c1OC (stereo not given)	inactive
Cc1nc(N)nc(SCc2ccc([N+](=O)[O-])cc2)c1N	13.5 µM (active)
CC1CCC(NS(=O)(=O)c2ccc3c(c2)n(C)c(=O)c(=O)n3C)CC1 (stereo not given)	inactive
O=C(CCN1C(=O)C2C3C=CC(C3)C2C1=O)Oc1ccc2ccccc2c1 (stereo not given)	inactive
Cc1cccc(NC(=S)Nc2ccc(Cl)c(Cl)c2)c1	10.7 µM (active)

Compound	Potency
Cc1cccc(-n2c(N)c(C(=O)N3CCN(C)CC3)sc2=S)c1	12 µM (active)
O=C(CSc1nc2ccccc2c(=O)[nH]1)Nc1nc(-c2ccc(Br)cc2)cs1	2.69 µM (active)
O=C(NC1CCN(Cc2ccccc2)CC1)c1cc(Br)c(Br)[nH]1	inactive
Cc1cnc(C(=O)N2CCCC(C(=O)c3ccc(C(F)(F)F)cc3)C2)cn1 (stereo not given)	inactive
O=C(NNS(=O)(=O)c1ccccc1)c1cnn(-c2ccc(Cl)cc2)c1C(F)(F)F	inactive
Cc1cccc(N=C2NC(=O)CS2)c1C	inactive
Cc1ccc2c(C)c(C(=O)N(C)CCC3CCCCO3)oc2c1C (stereo not given)	inactive
O=C(CCn1nnc2ccccc21)OCC(=O)c1ccc([N+](=O)[O-])cc1	inactive
CCOc1ccc(/C=C/C(=O)N(CC)CC(=O)NCc2cccs2)cc1OC	inactive
Cc1nn(Cc2ccc(F)cc2)c(C)c1NC(=O)c1cccnc1Cl	inactive
CCOC(=O)c1ccccc1NC(=O)CSc1nc2ccccc2c(=O)[nH]1	inactive
O=C(OCC(=O)N1CCc2ccccc21)c1ccc([N+](=O)[O-])cc1	inactive
Cn1sc(=O)c2cc(S(=O)(=O)NC3CC3)ccc21	15.1 µM (active)
O=C(Nc1ccc(Cl)c(Cl)c1)N1CC=C(c2ccccc2)CC1	inactive
O=S(=O)(NC1CC1)c1ccc(F)c(F)c1	inactive
CC1=NN(c2cccc(Cl)c2)C(=O)C12CC(C)=C(C)CS2 (stereo not given)	inactive
COc1cccc(CNC(=O)CCC2CCCN(C(=O)c3ccc(F)c(Cl)c3)C2)c1 (stereo not given)	inactive
CCc1ccc(Nc2nnc(SCC(=O)c3ccc4c(c3)NC(=O)CO4)s2)cc1	inactive
Cc1ccn2c(=O)c(NC(=O)c3cccc4ccccc34)c(C)nc2c1	inactive
Cc1cccc(NS(=O)(=O)c2ccc(-c3cnc(C4CC4)o3)cc2)c1	inactive
COc1ccc(CCNC(=O)c2cnc(Cl)c(Cl)c2)cc1	inactive
